Measured values reported in publication PMC9838217, “Structure of SALL4 zinc finger domain reveals link between AT-rich DNA binding and Okihiro syndrome”.
Substitutions are numbered along the chain they refer to.

Experiments:
Assay in all cases: HT-SELEX; high values mean tight binding
Details in all cases: protein: recombinant; vector His6-GST; dsDNA, one strand shown
SALL4 ZFC4 WT (HT-SELEX) = target: T1, SALL4 ZFC4 WT (HT-SELEX) (Mus musculus, UniProt Q8BX22 870-940)
T1 sequence: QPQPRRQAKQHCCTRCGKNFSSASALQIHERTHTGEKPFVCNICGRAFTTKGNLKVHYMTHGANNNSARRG
In short: (§1)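 DNA from a random library (1.5 µg in the first cycle, 200 ng afterwards) was incubated with purified recombinant mouse SALL4 zinc finger cluster 4, residues 870–940 (1 µg), for 10 min at room temperature in 100 µl buffer: 10 mM Tris–HCl pH 7.5, 50 mM NaCl, poly(dI-dC), DTT. Bound complexes were pulled down on Ni2+ beads, washed and PCR-amplified, and the selection was repeated for up to 6 cycles in triplicate. MiSeq reads were scanned for 6-mers, and binding signal is each canonical k-mer's read fraction as fold change over the initial random library.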

[1] = target: T2, SALL4 ZFC4 R900W (HT-SELEX) (Mus musculus, UniProt Q8BX22 870-940, R900W)
T2 sequence: T1 sequence with R31W
In short: as §1

[2] = target: T3, SALL4 ZFC4 G921D (HT-SELEX) (Mus musculus, UniProt Q8BX22 870-940, G921D)
T3 sequence: T1 sequence with G52D
In short: as §1

Sequence | binding signal (SALL4 ZFC4 WT (HT-SELEX)) [fold-change vs cycle 0] | binding signal [1] [fold-change vs cycle 0] | binding signal [2] [fold-change vs cycle 0]
CGGTAG | 0.351 ± 0.018 | 0.418 ± 0.01 | 0.514 ± 0.0341
ATGTCG | 0.521 ± 0.0491 | 0.603 ± 0.00997 | 0.73 ± 0.0508
TGTACA | 1.21 ± 0.0321 | 1.32 ± 0.00394 | 1.26 ± 0.0338
ATGGAA | 1.5 ± 0.0823 | 1.48 ± 0.0671 | 1.36 ± 0.0808
CGCATA | 0.489 ± 0.0286 | 0.499 ± 0.00702 | 0.636 ± 0.061
CAAAAC | 0.936 ± 0.0391 | 1.06 ± 0.0573 | 1.08 ± 0.0366
GGCAAA | 0.399 ± 0.0111 | 0.457 ± 0.0213 | 0.604 ± 0.0748
CCTACG | 0.357 ± 0.0238 | 0.443 ± 0.0174 | 0.524 ± 0.0668
GCTTCC | 0.35 ± 0.00821 | 0.454 ± 0.0368 | 0.567 ± 0.0502
TCTTAA | 2.07 ± 0.0682 | 2.14 ± 0.15 | 1.86 ± 0.222
TAACAA | 2.11 ± 0.116 | 2.02 ± 0.138 | 1.81 ± 0.153
AAATAA | 3.25 ± 0.208 | 2.56 ± 0.166 | 2.14 ± 0.25
GCCTAC | 0.304 ± 0.0224 | 0.368 ± 0.00435 | 0.499 ± 0.0602
CGTGAC | 0.379 ± 0.0323 | 0.463 ± 0.0197 | 0.556 ± 0.043
GTCTTA | 1.27 ± 0.0474 | 1.39 ± 0.0618 | 1.35 ± 0.0901
CTACGA | 0.656 ± 0.0504 | 0.762 ± 0.0209 | 0.827 ± 0.0362
AATGTA | 2.02 ± 0.0563 | 1.99 ± 0.0939 | 1.76 ± 0.157
GGTAAA | 1.19 ± 0.0123 | 1.3 ± 0.0352 | 1.23 ± 0.0522
TTGAAA | 1.92 ± 0.106 | 1.88 ± 0.0943 | 1.7 ± 0.131
AAGAGG | 0.855 ± 0.0331 | 1.01 ± 0.0625 | 0.999 ± 0.0313
AGGTGC | 0.324 ± 0.00829 | 0.389 ± 0.0132 | 0.519 ± 0.0738
GGCTTA | 0.5567 ± 0.00529 | 0.656 ± 0.0181 | 0.763 ± 0.0358
AATCCG | 0.616 ± 0.0217 | 0.698 ± 0.0254 | 0.798 ± 0.0327
AGTCAT | 1.45 ± 0.0471 | 1.53 ± 0.0494 | 1.46 ± 0.106
GAATAA | 2.13 ± 0.0471 | 2.1 ± 0.122 | 1.82 ± 0.178
GTTCTA | 1.28 ± 0.0473 | 1.39 ± 0.0453 | 1.33 ± 0.108
CTAGAA | 1.25 ± 0.0695 | 1.37 ± 0.0276 | 1.3 ± 0.11
AGAGTC | 0.786 ± 0.0201 | 0.925 ± 0.0489 | 0.995 ± 0.0509
CTTTCA | 1.3 ± 0.0524 | 1.47 ± 0.103 | 1.35 ± 0.102
ATCGAC | 0.576 ± 0.0406 | 0.632 ± 0.033 | 0.759 ± 0.0482
